# Results reported in PubChem BioAssay.
# The source made the active and inactive calls.
# Test: small-molecule binders of probe aLefty1, primary screen, biochemical, small-molecule microarray, 635/667 nm fluorescence (AID 1153);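 further: score merges spot fluorescence with signal-to-noise ratio from the scanned slide images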
# Conditions: higher = more signal
row,Structure (SMILES),composite z-score
1,CO[C@H]1COC(=O)[C@@H](Cc2ccccc2)NC(=O)[C@@H](C)COC(=O)CCC[C@@H]1C,-0.309
2,CCOC(=O)NN=C1C[C@@H](O)[C@@H](O)[C@@H]2[C@@H]3C(=O)N([C@@H](C)c4ccccc4)C(=O)[C@@H]3CC[C@H]12,0.119
3,CO[C@H]1COC(=O)CCC[C@@H](C)[C@H](OC)COC(=O)[C@@H]2CCCN2C(=O)CC=C[C@@H]1C,-0.005
4,COc1cccc([C@H]2Oc3ccc(OC)cc3C(=NOC(C)CN3CCCCc4nc(C)c(C)cc43)[C@@H]2O)c1 (some centres undefined),-0.103
5,O=C1[C@H]2[C@H]3[C@H](O)[C@H](O)CC(=NOC[C@@H](O)COCc4ccco4)[C@H]3CC[C@H]2C(=O)N1Cc1ccccc1,-0.154
6,COc1cccc([C@H]2Oc3ccc(OC)cc3C(=NOC[C@@H](O)[C@H]3O[C@@H]4OC(C)(C)O[C@@H]4[C@H]3O)[C@@H]2O)c1,-0.387
7,Cn1c(=O)n2n(c1=O)[C@H]1[C@H](O)[C@@H]3O[C@@H]3C(=NOCc3ccccc3)[C@H]1CC2,-0.0501

# Test: PSAC antagonists in infected red cells, primary screen, cell-based, P. falciparum Indochina, OD700, 1 h (AID 1154)
# Conditions: P. falciparum Indochina infected RBC osmotic lysis, higher = more signal, called active from +8 up or from −8 down
row,Structure (SMILES),z-score
1,CCOC(=O)[C@H](CC(C)C)NC(=O)CCC1CC(OC(=O)NCc2cccc3ccccc23)CC2(CCCC(COC(=O)NCCC(C)C)O2)O1 (some centres undefined),22.7 (active)
2,CCOC(=O)[C@H](CC(C)C)NC(=O)CCC1CC(OC(=O)NCc2cccc3ccccc23)CC2(CCCC(COC(=O)NCC3CCCCC3)O2)O1 (some centres undefined),0.864 (inactive)
3,CCC=CCCC(OC(=O)c1ccc(Br)cc1)C1=CCCCC1=O (centres undefined),3.4 (inactive)
4,Cc1cc2c(nc1C)CCCCN2CC(C)ON=C[C@@H](C)[C@H](OCc1ccccc1)C(C)C (some centres undefined),1.34 (inactive)
5,CCOC(=O)[C@H](Cc1ccccc1)NC(=O)CCC1CC(OC(=O)NCc2cccc3ccccc23)CC2(CCCC(COC(=O)NCCC(C)C)O2)O1 (some centres undefined),15.9 (active)
6,Cc1ccc(S(=O)(=O)n2c3ccccc3c3nnc(C(=O)c4ccccc4)nc32)cc1,4.4 (inactive)
7,COC(=O)NCC=Cc1nc(CCCO)co1,0.0325 (inactive)
8,Cc1ccc(S(=O)(=O)N[C@H]2COC(=O)CC=C[C@H](C)[C@@H](NS(=O)(=O)c3ccc(C)cc3)COC(=O)CC=C[C@@H]2C)cc1,0.334 (inactive)
9,O=C1[C@H]2[C@H]3[C@H](O)[C@H](O)CC(=NOCc4ccccc4)[C@@H]3CC[C@H]2C(=O)N1C[C@@H]1CCCO1,-0.132 (inactive)
10,CCCCC#C[C@@H]1C=C[C@H](OC(C)=O)[C@@H](COC(C)=O)O1,0.604 (inactive)
11,Cc1cc2c(nc1C)CCCN2CC(O)CN1CCCc2nc(C)c(C)cc21,-0.274 (inactive)
12,C#CCCCON=C1C[C@@H](O)[C@@H](O)[C@@H]2[C@@H]3C(=O)N(CC)C(=O)[C@@H]3CC[C@@H]12,0.299 (inactive)
13,CCOC(=O)CCN1C(=O)[C@H]2[C@H]3[C@H](O)[C@H](O)CC(=NNC(=O)OCc4ccccc4)[C@@H]3CC[C@H]2C1=O,0.0026 (inactive)
14,CC(C)(C)N1C(=O)[C@H]2[C@H]3[C@H](O)[C@H](O)CC(=NOCc4ccccc4)[C@H]3CC[C@H]2C1=O,4.05 (inactive)
15,C[C@H]1COC(=O)[C@@H]2CCCN2C(=O)[C@@H](C)COC(=O)[C@H](Cc2ccccc2)NC1=O,0.115 (inactive)
16,O=C1[C@H]2[C@H]3[C@H](O)[C@H](O)CC(=NO[C@@H]4O[C@H](CO)[C@@H](O)[C@H](O)[C@H]4O)[C@H]3CC[C@H]2C(=O)N1c1cccc(Oc2ccccc2)c1,0.257 (inactive)
17,CC(C)=CCCC(C)=CCON=C1C[C@@H](O)[C@@H](O)[C@@H]2[C@@H]3C(=O)N(Cc4ccccc4)C(=O)[C@@H]3CC[C@H]12,4.49 (inactive)
18,CC(C)(C)N1C(=O)[C@H]2[C@H]3[C@H](O)[C@H](O)CC(=O)[C@H]3CC[C@H]2C1=O,-0.0882 (inactive)
19,COc1ccc(O[C@H]2C=C[C@@H](c3ccccc3)O[C@@H]2COC(=O)CCC(C)=NO[C@@H]2O[C@H](COC(C)=O)[C@@H](OC(C)=O)[C@H](OC(C)=O)[C@H]2OC(C)=O)cc1,1.73 (inactive)
20,COc1ccc(COC(=O)NN=C2C[C@@H](O)[C@@H](O)[C@@H]3[C@@H]4C(=O)N(Cc5ccccc5)C(=O)[C@@H]4CC[C@H]23)cc1,8.9 (active)
21,COc1cc(O)c(C(=O)C=Cc2ccc3c(c2)OCO3)c(OC)c1,18.9 (active)
22,C#CCCCON=C1C[C@@H](O)[C@@H](O)[C@@H]2[C@@H]3C(=O)N(C(C)(C)C)C(=O)[C@@H]3CC[C@H]12,3.84 (inactive)
